Compounds with a hit are over-represented: about 19% of the library has one in this group of screens.
HT1080NT lethal – qHTS for induction of synthetic lethality in tumor cells producing 2HG: qHTS for the HT-1080-NT fibrosarcoma cell line; HT-1080-NT fibrosarcoma viability, CellTiter-Glo ATP luminescence, 48 h; Potency, µM (series often up to 46.1 µM), for the others: top-dose activity, negative = less viability, actives largely listed as cytotoxic; 360,000 compounds, 1.6% hits;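 further: NT is the 2HG producing partner of a matched IDH1 knockdown line; potency means the concentration at half of the fitted maximal effect; 0% = DMSO-treated cells and -100% = media-only wells without cells; nearly all actives have a fitted effect of over 55% in size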
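750 cells/well, RPMI + 5% FBS; 2 h settle, compound pin-transfer, 48 h at 37 degrees C. CellTiter-Glo 10 min RT, luminescence. Normalized to DMSO and media-only wells.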
DT40 TDP1 no CPT – qHTS for Inhibitors of human tyrosyl-DNA phosphodiesterase 1 (TDP1): qHTS in cells in absence of CPT. 420,000 compounds, 15% hits. AID 686978, 2013. Potency, µM (highest dose often 46.2 µM), inactives show at the highest dose activity change, negative = growth inhibition, hits mostly inhibitors. DT40 Tdp1-/- hTDP1 cells, no CPT, ATP luminescence, 48 h; further: potency means the concentration at half of the fitted maximal effect; nearly all actives have a fitted effect of over 55% in size
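DT40 Tdp1-/-;hTDP1 cells, no CPT (DMSO vehicle only), 400 cells/well; compounds pin-transferred; ≥48 hr, 37 °C; CellTiter-Glo 30 min RT dark, luminescence read.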
IL-1B inflam inh – qHTS for Inhibitors of Inflammasome Signaling: IL-1-beta AlphaLISA Primary Screen. AID 743279, 2014. THP-1 LPS/ATP IL-1B secretion, AlphaLISA, 16 h; hits give low values. activity change, % at 57.5 µM. 360,000 compounds, 4.7% hits; in the data active means activity change below about -50%; inconclusive means mostly about -30% to -49%
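THP-1 cells pretreated 1 hr with compounds (up to 57.5 uM final), then stimulated with LPS (250 ng/mL final) plus ATP (1.25 mM final); secreted IL-1B measured by AlphaLISA after 16 hr, decreased signal indicating inhibition.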
HT1080 IDH1KD tx – qHTS for induction of synthetic lethality in tumor cells producing 2HG: qHTS for the HT-1080-IDH1KD cell line. AID 686971, 2013. Potency, µM (titrated, usually from 46.1 µM), inactives show at the top dose activity, negative = toxicity, hits mostly cytotoxic. HT-1080 IDH1 knockdown viability, ATP luminescence, 48 h. 360,000 compounds, 2% hits;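 further: potency means the concentration at half of the fitted maximal effect; 0% = DMSO wells and -100% = cell-free medium wells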
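% activity derives from luminescence (CellTiter-Glo), normalised to DMSO and no-cell wells. HT-1080-IDH1KD cells, 750/well, had 48 h compound exposure at 37 °C.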
TDP1 cell CPT – qHTS for Inhibitors of human tyrosyl-DNA phosphodiesterase 1 (TDP1): qHTS in cells in presence of CPT; chicken DT40 Tdp1-/-;hTDP1 cells + 20 nM CPT, ATP luminescence, 48 h; Potency, µM (top dose mostly 46.2 µM), for inactives: at the top dose activity change, negative = growth inhibition, most hits filed as inhibitors; 420,000 compounds, 12% hits; AID 686979, 2013; further: potency means the concentration at half of the fitted maximal effect; nearly all actives have a fitted effect of over 55% in size
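Chicken DT40 Tdp1-/- cells stably complemented with human TDP1 were seeded at 400 cells/well in medium containing 20 nM camptothecin, exposed to pin-transferred compounds, and grown at 37 °C for at least 48 hr. Viability was read as ATP luminescence.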
Starred values were filed as active, the others as inactive; ? = inconclusive; . = no result given; ! = not confirmed by another sample; [ ] = remark or other dose. Unless noted, the call rests on the fitted dose curve; in most records, active means well fitted curve in the direction sought with a large enough effect; inconclusive means small, poorly fitted or top-dose-only effect, or another doubt; inactive means no such curve, though single readings can be large; an effect the other way counts as inactive or inconclusive. Unless noted, on the % scale 0 is the no-effect control and ±100 the full control effect.

SMILES	HT1080NT lethal	DT40 TDP1 no CPT	IL-1B inflam inh	HT1080 IDH1KD tx	TDP1 cell CPT
CC(C)c1ccc(NC(=O)C(Cc2ccccc2)n2cccc2)cc1 (configuration not stated)	.	16µM*	.	.	21µM*
Cc1cc(NCCCn2ccnc2)n2nc(C)c(-c3ccc(Cl)cc3)c2n1	-26%[9.24 µM]	15µM*	-60*	11µM*	16µM*
COc1ccccc1/C=C/C(=O)NCc1ccccn1	3%	-14%	-19	11%	8%
CCOC(=O)N1CCC(Nc2ncnc3c2cnn3-c2ccccc2)CC1	2%	11µM*	-9	12%	?
CC1(C2CC2)NC(=O)N(CC(=O)N2CCN(c3cccc(C(F)(F)F)c3)CC2)C1=O (configuration not stated)	-2%	12µM*	-3	1%	15µM*
CCC1CN(S(=O)(=O)c2ccc3c(c2)NC(=O)CC(=O)N3)c2cc(Cl)ccc2O1 (configuration not stated)	-19%	21µM*	55	-19%	16µM*
C=CCc1ccccc1OCC(O)CN1CCN(CCN2C(=O)c3cccc4cccc(c34)C2=O)CC1 (configuration not stated)	-12%	?	-70*	-19%	?
C[n+]1cccc(/C=N/NC(=O)CC23CC4CC(CC(C4)C2)C3)c1	11%	-26%	29	9%	-3%
CCc1ccc(C2CC(c3ccc(Cl)cc3)=NNC2=O)cc1 (configuration not stated)	6%	?	-52*	-1%	?
Cc1cccc(N2CCN(CCCNc3ncnc4onc(-c5ccc(Cl)cc5)c34)CC2C)c1 (configuration not stated)	.	21µM*	.	.	?
CCOc1ccc(C2c3[nH]c4ccccc4c3CCN2C(=O)CCC2CCCC2)cc1 (configuration not stated)	.	18µM*	.	.	21µM*
CC1(C)NC(=O)N(CC(=O)Nc2ccc(-n3cnnn3)cc2)C1=O	4%	-3%	4	9%	-1%
CCOC(CCn1c(SCc2cccc([N+](=O)[O-])c2)nc2ccccc2c1=O)OCC	?	?	-29	-28%	16µM*
CCN(C(=O)c1ccc(S(C)(=O)=O)cc1)C12CC3CC(CC(C3)C1)C2	11%	?	-4	0%	?
COCCCNC(=O)c1ccc(CN2CCc3ccccc3C2)cc1	9%	?	21	0%	-21%
Cc1ncc2c(c1CNC(=O)/C=C/c1cccs1)CCN(C(=O)c1cc(C(C)C)on1)C2	.	-13%	.	.	6%[9.04 µM]
COC(=O)c1cc(COc2ccc3c(c2)oc(=O)c2ccccc23)c(C)o1	28%	?	0	27%	?
CCc1ccc2[nH]cc(C(=O)OCCOC)c(=O)c2c1	7%	23µM*	8	13%	?
O=C(N/N=C/c1cccnc1)c1ccc([N+](=O)[O-])cc1	9%	-11%	3	15%	-5%
CCN(c1ccccc1)S(=O)(=O)c1ccc(C(=O)Nc2cccc(C)n2)cc1	0%	12µM*	?	-15%	23µM*
Cn1c(N=Nc2ccccc2)nc2ccccc21	8.2µM*	7.3µM*	0	10µM*	8.2µM*
CC(=O)/C=C/n1c(=S)oc2ccccc21	5.2µM*	0.65µM*	-98*	5.2µM*	0.82µM*
O=C(Nc1ccn(CCCNCCN2CCOCC2)c(=O)n1)OCc1ccccc1	1%	-93%	6	0%	-103%
O=C(c1cccnc1)N1CCN(C(=O)c2ccccc2F)CC1	10%	-17%	-10	12%	-16%
Cc1cc(=O)n2nc(-c3ccc(C(F)(F)F)cc3)sc2n1	?	-14%	-2	26%	-2%
SMILES	HT1080NT lethal	DT40 TDP1 no CPT	IL-1B inflam inh	HT1080 IDH1KD tx	TDP1 cell CPT
COc1cccc(-c2cc(C(=O)N3CCN(Cc4ccc5c(c4)OCO5)CC3)on2)c1	-15%	-11%	7	-3%	-18%
COc1cccc(/C=N/NC(=O)c2cccc3ccccc23)c1OC	-7%	?	22	-11%	?
C=CCn1c(SCC(=O)NCC)nc2sc3c(c2c1=O)CCC3	-15%	-9%	-1	-9%	7%
CCOC(=O)/C=C/C(=O)Nc1ccc(S(=O)(=O)Nc2cc(OC)nc(OC)n2)cc1	5%	-3%	15	4%	0%
O=c1cc(-c2ccsc2)oc2ccc(-c3ccc4cc[nH]c4c3)cc12	-1%	?	-24	-14%	?
CCCCn1c(N)c(N(CCOC)C(=O)CCC2CCCCC2)c(=O)[nH]c1=O	0%	-3%	?	-4%	-22%
O=C(/C(=C/c1cccnc1)n1ccnc1)c1ccc(Cl)cc1Cl	5%	15µM*	?	-8%	16µM*
Cc1ccc(-n2c(=O)c3cccnc3n2CC(=O)NCc2ccc(Cl)cc2)cc1	.	-11%	.	.	-5%
O=C(Nc1ccc2c(c1)OCCO2)C(c1ccnc2ccccc12)N1CCC(Cc2ccccc2)CC1 (configuration not stated)	-17%	18µM*	3	-14%	?
CCOC(=O)CSC1=NC(=O)CS1	-2%	?	-14	-2%	10µM*
CNC(=O)c1ccc2nc(-c3cccc(C)c3)c(-c3cccc(C)c3)nc2c1	.	10µM*	.	.	11µM*
CC(=O)NCCC(=O)Nc1ccc(C)c(F)c1	18%	-15%	11	19%	-13%
CC(O)(c1cccc(F)c1)c1nc(-c2cccc(C(F)(F)F)c2)cs1 (configuration not stated)	21µM*	?	-19	?	29µM*
COc1ccc(NC(=O)CN(C)CC(=O)Nc2cccc(F)c2)cc1Cl	?	?	0	?	?

Compound activity (PubChem BioAssay)
